In the library only some 2.4% were active in any assay of this set; here they are far more common.
D2 ag-1 = activates the human D2 dopamine receptor | DiscoveRx PathHunter D2 beta-arrestin, luminescence, 90 min; 100% = 57 uM dopamine signal | hit rate 0.084% among 360,000 | P14416 | activation, % (test concentration not listed); in the data active = activation above about 40%; inconclusive = between about 15% and that limit
Target sequence (P14416 whole entry, looked up): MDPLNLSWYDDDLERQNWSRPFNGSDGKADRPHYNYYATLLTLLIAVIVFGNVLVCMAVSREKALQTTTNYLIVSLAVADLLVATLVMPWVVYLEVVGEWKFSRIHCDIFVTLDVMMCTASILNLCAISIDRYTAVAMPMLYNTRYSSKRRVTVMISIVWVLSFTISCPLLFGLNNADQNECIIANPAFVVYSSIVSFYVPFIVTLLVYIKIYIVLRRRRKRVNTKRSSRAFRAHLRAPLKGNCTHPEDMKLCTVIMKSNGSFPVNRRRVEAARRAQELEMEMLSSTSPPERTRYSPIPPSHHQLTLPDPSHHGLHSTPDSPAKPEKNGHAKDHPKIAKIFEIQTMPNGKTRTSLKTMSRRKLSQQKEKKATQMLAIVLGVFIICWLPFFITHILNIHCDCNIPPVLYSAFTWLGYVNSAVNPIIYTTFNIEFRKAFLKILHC
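DiscoveRx PathHunter D2 beta-arrestin cells (2,100/well) attached overnight, then compound-stimulated 90 min at 37 C in HBSS/10 mM HEPES/0.1% Tween-20 buffer; beta-galactosidase complementation read by luminescence after 1 h at ambient temperature. Dopamine 57 uM final (EC100) as control.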
D2 PAM-1 = positively modulates the human D2 dopamine receptor allosterically; P14416; HEK293 T-REx D2, calcium flux, EC20 dopamine potentiation; potentiation, % at 10 µM; hit rate 0.34% among 340,000; AID 485347;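 active = potentiation over 3 SD above the plate norm, cut at about 30% in these data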; also: 0% is about no effect
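Cells plated with tetracycline inducer and held overnight at 30 C; calcium dye loaded 30–90 min at room temperature; baseline taken, compound added and read 180 s; EC20 dopamine then added and read 180 s.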
D2 ag-2 = activates the human D2 dopamine receptor | P14416 | HEK293 T-REx D2 cells, calcium flux agonist mode | activation, % at 2 µM | hit rate 0.53% among 340,000 | AID 485358;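 active = activation over 3 SD above normal in the single-dose calcium agonist read, cut at about 30% in these data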; also: 0% is about no effect
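Tetracycline-induced HEK293 T-REx cells with force-coupled D2 receptor, plated overnight at 30 C, loaded with no-wash calcium dye. After a 10 s baseline, compound was pin-added and calcium flux read kinetically for 180 s; calcium rises flagged agonists.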
D2 antag = antagonizes the human D2 dopamine receptor; AID 485344; inhibition, % at 10 µM; hit rate 2% among 340,000; HEK293 TREx D2 cells, calcium flux, dopamine EC80; P14416; in the data active = inhibition above about 30%; inactive = below that, where a call was filed; also: 0% is about no effect
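Antagonism is scored as inhibition of an EC80 dopamine-evoked calcium signal in a force-coupled, tetracycline-inducible HEK293 T-REx D2 line, with compound present 180 s before agonist.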
D2 PAM-2 = positive allosteric modulators of human D2 dopamine receptor. P14416. DiscoveRx D2 beta-arrestin cells, luminescence, 90 min; 100% = 57 uM dopamine signal. potentiation, % (test concentration not listed). hit rate 0.23% among 360,000; in the data active = potentiation above about 50%; inconclusive = mostly about 30% to 49%
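PathHunter D2 cells, attached overnight at 37 deg C, received compound in DMSO plus dopamine at EC20 (50 nM final) for 90 min at 37 deg C. Beta-arrestin recruitment was read as luminescence after 1 h with detection reagent at ambient temperature.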
D3 arrestin ag = D3 receptor agonism confirmed, beta-arrestin readout; shares compounds with D2 ag-2; DiscoveRx D3 beta-arrestin cells, luminescence, 90 min; Potency, µM (doses to about 76.9 µM), for the others: at the top dose activation, usual class: activators; hit rate 4% among 2,300; AID 720506;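 also: potency is read from the fitted curve at half-maximal effect; 100% = dopamine control response; nearly all actives have a fitted effect of over 70% in size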
D2 ag-3 = D2 receptor agonism, beta-arrestin counterscreen; shares compounds with D2 ag-2; DiscoveRx PathHunter D2 beta-arrestin, luminescence, 90 min; response scale: percent relative to full dopamine signal; Potency, µM (titrated, usually from 76.9 µM), for inactives: at the top dose activation, usual class: activators; hit rate 5.9% among 2,300; also: potency is read from the fitted curve at half-maximal effect; % of control where 0% means no effect; nearly all actives have a fitted effect of over 70% in size
* marks the source's active call; other numbers are inactive results; ? = inconclusive; . = no result given. Unless noted, calls follow the shape of the dose curve; as a rule, active = well fitted activation curve with a large enough effect; inconclusive = small, poorly fitted or top-dose-only effect; inactive = flat fitted curve, though single readings scatter.

SMILES	D2 ag-1	D2 PAM-1	D2 ag-2	D2 antag	D2 PAM-2	D3 arrestin ag	D2 ag-3
N#CCN=C(c1ccccc1)c1ccccc1	-7.6	-7.8	-0.1	20.0	-8.1	-9.6%	-2.9%
COc1ccc(N(C)S(=O)(=O)c2cccc(C(=O)N3CCN(Cc4ccc5c(c4)OCO5)CC3)c2)cc1	6.4	-15.5	58.4*	-3.5	-11.6	2.8%	10.7%
Cc1cccc(NC(=O)CN(C)C(=O)/C=C/c2ccccc2)c1C	-3.2	18.1	-0.2	-28.3	-27.8	.	.
O=[N+]([O-])c1nn(-c2ccc3c(c2)OCCO3)n(O)c1=Nc1ccccc1	?	9.4	-0.9	-4.0	?	.	.
COc1ccc(C(CNC(=O)C(CCSC)NC(=O)c2ccccc2Cl)N2CCCC2)cc1 (centres undefined)	-3.7	-3.2	-0.6	-4.2	-21.4	.	.
O=S(=O)(NCCCN1CCN(c2ccccc2F)CC1)c1cccc2cccnc12	-3.5	.	.	.	0.8	16.6%	13.6%
Cc1ccc(-c2c(C(=O)Nc3ccc(F)c(F)c3)oc(=O)c3ccccc23)cc1	.	2.5	1.5	.	.	.	.
COCCNC(=O)c1cc2c(=O)n(C)c3ccccc3c2n1C	8.7	0.4	0.5	-0.5	1.6	.	.
CCOC(=O)C1(CCc2ccccc2)CCN(Cc2ccc(OC)cc2)CC1	-4.8	-17.6	0.8	20.3	-11.6	.	.
CCC(C)Nc1nc(-c2cccc(OC)c2O)nc2ccccc12 (centres undefined)	2.0	-6.5	5.3	8.8	?	5.9%	13.2%
O=C(NCCCN1CCN(c2ccccc2F)CC1)Nc1ccccc1[N+](=O)[O-]	?	-25.3	73.5*	99.0*	-16.5	16.5%	?
Clc1cccc(Cl)c1CN1CCN(c2ncccn2)CC1	?	-17.3	55.0*	46.3*	1.5	10.8%	?
COc1cccc(OC)c1OCCN1CCN(C(c2ccccc2)c2ccccc2)CC1	-1.2	-20.2	0.5	-17.1	-34.0	.	.
c1ccc(-c2ccc(CN3CCN(c4ncccn4)CC3)cc2)cc1	?	-32.1	78.8*	117.9*	28.7	?	?
COc1cc(-c2noc(C)c2C#CC2(O)CCCCC2)cc(OC)c1OC	4.6	-16.6	71.7*	-18.1	-7.3	0.0%	2.9%
COc1ccc(C=NNc2nc3ccccc3s2)cc1	0.8	.	.	.	-10.7	.	.
CCCCOC(=O)C1=C(C)NC(=O)NC1c1cccc([N+](=O)[O-])c1 (centres undefined)	-3.7	-0.1	-1.2	24.2	-4.1	.	.
Cc1ccc(C(=O)OCc2cc(=O)n3nc(CC(C)C)sc3n2)cc1	.	-3.8	0.0	.	.	.	.
Cc1cccc(-n2c(CNC(=O)c3cccc(F)c3)nnc2SCC(=O)Nc2ccccc2F)c1	.	15.3	0.3	.	.	.	.
COc1ccc(CN2CCN(c3ccccn3)CC2)c(OC)c1C	13.4	.	.	.	12.6	0.3%	?
O=C(NCc1ccccc1Cl)c1ccc(Cn2c(=O)c3cccn3c3cccnc32)cc1	.	1.1	0.0	.	.	.	.
O=C(NCC(c1cccnc1)N1CCc2ccccc21)c1ccc(F)cc1 (centres undefined)	.	-4.4	0.3	.	.	.	.
COc1ccc([C@@H](NC(=O)OC(C)(C)C)C(=O)OC(C)(C)C)cc1	-4.5	5.7	0.4	11.4	-7.7	.	.
Cc1cccc(NS(=O)(=O)c2ccc3oc(=O)c4ncn(C)c4c3c2)c1C	.	-0.9	0.6	.	.	.	.
COc1ccccc1NS(=O)(=O)c1ccc(N/N=C/C=C/c2ccccc2[N+](=O)[O-])c([N+](=O)[O-])c1	2.2	-1.9	-0.1	-0.9	-11.2	.	.
Cc1cccc(NC(=O)CSc2nnc(-c3cnccn3)n2Cc2ccco2)c1	-3.6	25.4	0.0	-11.9	-17.8	.	.

Compound activity deposited in PubChem BioAssay by National Center for Advancing Translational Sciences (NCATS).
